Inconclusive results are not listed. Unmarked numbers belong to inactive results. Calls of active or inactive are those of the source. Calls follow the shape of the dose curve; as a rule, active = well fitted cell-killing curve with a large enough effect; inconclusive = small, poorly fitted or top-dose-only effect; inactive = flat fitted curve, though single readings scatter.

This assay can be described thus: Cell Viability - LYMP2-012 (AID 982).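 Also: cellular ATP by luciferase luminescence where a drop means cytotoxicity; cells exposed to compound for one day before reading; 0% = DMSO only and full loss = 92 µM tetraoctylammonium bromide; nearly all actives have a fitted effect of over 55% in size.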 The following applies: LYMP2-012 lymphoblastoid cell viability qHTS; series mostly up to 92.2 µM; activity change, negative = cytotoxicity: at the top concentration. From the text:
NIH Chemical Genomics Center [NCGC]
NIH Molecular Libraries Screening Centers Network [MLSCN]
National Institutes of Environmental Health Sciences [NIEHS]
National Toxicology Program [NTP]
We have developed a 1536-well cell-based assay for quantitative high throughput screening (qHTS) against a number of cell lines to determine in vitro cytotoxicity of small molecules. This particular assay uses a human lymphoblastoid cell line (LYMP2-012) purchased from Coriell Institute for Medical Research.
NCGC Assay Protocol Summary:
The CellTiter-Glo luminescent cell viability assay (Promega) is a homogeneous method to measure the number of viable cells in culture. The end point readout of this assay is based on quantitation of intracellular ATP, an indicator of metabolic activity, using the luciferase reaction. Luciferase catalyzes the oxidation of beetle Luciferin to oxyluciferin and light in the presence of ATP. The luminescent signal is proportional to amount of ATP present.
Using the CellTiter-Glo luminescent cell viability assay, the amount of cellular ATP was measured in the lymphoblastoid cell line with complete culture medium following compound treatment for 24 hours. The assay was performed in opaque white Kalypsys 1536-well plates. In the screen, tetraoctylammonium bromide was used as positive control. Library compounds were measured for their ability to cause acute toxicity in the cell line, as reflected by a decrease in intracellular ATP levels, in a concentration-dependent manner. […] AC50 values were determined from concentration-response data modeled with the standard Hill equation.
qHTS protocol for CellTiter Glo lymphoblastoid cellular assay
[Step] [Parameter] [Value] [Description]
1. Reagent; 5 uL; 2500 lymphoblastoid cells/well
2. Time; 5 hr; 37 C incubation
4. Controls; 23 nL; Tetraoctylammonium bromide 6.4pM to 92 uM
5. Time; 24 hr; 37 C incubation
6. Reagent; 5 uL; CellTiter Glo reagent
7. Time; 30 min; Room Temperature
8. Detection; Luminescence; Viewlux plate reader
Keywords: cell viability, cytotoxicity, lymphoblastoid cell line, luminescence, NTPHTS, NTPHTS_NCGC, NIEHS, DSSTox, MLSMR, MLSCN, NIH Roadmap, qHTS, NCGC
(In general: In qHTS, concentration-response curves come from the screen itself.)
With `NS(=O)(=O)c1cc2c(cc1Cl)NCNS2(=O)=O`, the “activity change, negative = cytotoxicity” value is -1.4%.

Turning to `CC(C)C(=O)Nc1ccc([N+](=O)[O-])c(C(F)(F)F)c1`, the “activity change, negative = cytotoxicity” value is -8.2%. Same read-out and setting: under `Cn1c(=O)c2[nH]cnc2n(C)c1=O` stands 4.57%.

Turning to `Cc1cn([C@H]2C=C[C@@H](CO)O2)c(=O)[nH]c1=O`, the molecule was classed as inactive. Regarding `Cn1c(=O)c2c(ncn2C)n(C)c1=O`, the “activity change, negative = cytotoxicity” value is -1.37%. The same measure, in the same setting: the value for `Nc1ccn([C@H]2CC[C@@H](CO)O2)c(=O)n1` was 0.0283%; that for `O=c1c(-c2ccc(O)cc2)coc2cc(O)cc(O)c12` was -23.8%.

As to `Clc1ccc(C(c2ccccc2Cl)C(Cl)Cl)cc1` (configuration not stated), the “activity change, negative = cytotoxicity” value is -2.99%.

For `N[C@@H](Cc1c[nH]c2ccc(O)cc12)C(=O)O`, the “activity change, negative = cytotoxicity” value was -18.3%. Still for that read-out and setting: under `CCC1(c2ccccc2)C(=O)NCNC1=O` stands 11.3%; under `COc1ccc2[nH]cc(CCNC(C)=O)c2c1`, 5.92%. Still for that read-out and setting: under `CC(C)NCC(O)c1ccc(O)c(O)c1` (configuration not stated) stands -1.16%. For the molecule `Cc1ccc(-c2cc(C(F)(F)F)nn2-c2ccc(S(N)(=O)=O)cc2)cc1`, the “activity change, negative = cytotoxicity” value was -10.5%. Same read-out and setting: the value for `COc1ccc2c(c1)c(CC(=O)O)c(C)n2C(=O)c1ccc(Cl)cc1` was -0.11%; that for `NCCS(=O)(=O)O` was -2.73%; that for `Cc1cn([C@H]2C[C@H](N=[N+]=[N-])[C@@H](CO)O2)c(=O)[nH]c1=O` was -6.82%. As for `Nc1c2c(nc3ccccc13)CCCC2`, the “activity change, negative = cytotoxicity” value was -26.9%.
